{
  "source": "paper PMC10668032",
  "about": "“Altered binding affinity of SIX1-Q177R correlates with enhanced WNT5A and WNT pathway effector expression in Wilms tumor”",
  "note": "Whole data set: some 33,000 sequences, median “e-score” near -0.05, cut for the highest 2% near 0.38. Shown is part of a subset that was picked to be rich in the highest values.",
  "data": [
    {"biological_target": "T1, SIX1-Q177R homeodomain (human, UniProt Q15475 108-198, Q177R)", "T1 sequence": "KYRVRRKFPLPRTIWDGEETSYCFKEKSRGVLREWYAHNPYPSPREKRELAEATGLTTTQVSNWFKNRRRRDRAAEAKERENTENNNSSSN", "assay": "universal protein binding microarray; Universal all-10-mer PBM (8x60K, AMADID 030236), 300 nM GST-tagged protein, Alexa Fluor 488 anti-GST; buffer, salt, pH and temperature not stated (as in Berger); high values mean tight binding", "conditions": "protein: ivt; tags: N-terminal GST; dsDNA, one strand shown", "procedure,_shortened": "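After in vitro transcription/translation, GST-tagged homeodomains were quantified against a recombinant GST standard curve by anti-GST western blot. They were then placed in duplicate at 300 nM final concentration on universal 'all 10-mer' protein binding microarrays of 8×60K format.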", "units": {"binding signal": "E-score"}, "values": [
      {"sequence": "ATGAGGGG", "binding signal": "0.195 ± 0.0319"},
      {"sequence": "ACGCCGAT", "binding signal": "0.152 ± 0.0158"},
      {"sequence": "CACACAAC", "binding signal": "0.153 ± 0.0694"},
      {"sequence": "CTCCCTAA", "binding signal": "0.165 ± 0.0334"},
      {"sequence": "CAACACAA", "binding signal": "0.182 ± 0.0648"},
      {"sequence": "AGTGTAGC", "binding signal": "0.3944 ± 0.000672"},
      {"sequence": "ATAAACCC", "binding signal": "0.16 ± 0.0287"},
      {"sequence": "CACTTAGG", "binding signal": "0.229 ± 0.00363"},
      {"sequence": "AGTGTACA", "binding signal": "0.418 ± 0.0292"},
      {"sequence": "CGCAACAC", "binding signal": "0.366 ± 0.00704"},
      {"sequence": "ACACCTCG", "binding signal": "0.453 ± 0.00735"},
      {"sequence": "ACCCAAGA", "binding signal": "0.163 ± 0.00205"},
      {"sequence": "CGGGTCAC", "binding signal": "0.246 ± 0.0313"},
      {"sequence": "AATAACAC", "binding signal": "0.426 ± 0.0299"},
      {"sequence": "GTGTCGCA", "binding signal": "0.442 ± 0.0148"},
      {"sequence": "CGATCCCC", "binding signal": "0.303 ± 0.0313"},
      {"sequence": "ACCCATCG", "binding signal": "0.179 ± 0.0324"},
      {"sequence": "CGCCACAC", "binding signal": "0.314 ± 0.0118"},
      {"sequence": "GGTGTTCA", "binding signal": "0.4614 ± 0.000559"},
      {"sequence": "CGTGTGAG", "binding signal": "0.276 ± 0.0289"},
      {"sequence": "CACTCCCA", "binding signal": "0.273 ± 0.0105"},
      {"sequence": "ACACTTGG", "binding signal": "0.329 ± 0.018"},
      {"sequence": "GCGACACA", "binding signal": "0.262 ± 0.0569"},
      {"sequence": "CACACACC", "binding signal": "0.389 ± 0.0305"},
      {"sequence": "TCGACACA", "binding signal": "0.188 ± 0.0429"},
      {"sequence": "AGGTCGTG", "binding signal": "0.264 ± 0.0209"},
      {"sequence": "GGGCACAC", "binding signal": "0.284 ± 0.0218"},
      {"sequence": "CTGGATAC", "binding signal": "0.222 ± 0.0101"},
      {"sequence": "CTAGTGTA", "binding signal": "0.391 ± 0.0289"},
      {"sequence": "CGAAACCC", "binding signal": "0.16 ± 0.0514"},
      {"sequence": "ACACGGAG", "binding signal": "0.369 ± 0.00835"},
      {"sequence": "ACCCCGAT", "binding signal": "0.229 ± 0.00378"},
      {"sequence": "CACGAGGG", "binding signal": "0.189 ± 0.00843"},
      {"sequence": "CCACCTAC", "binding signal": "0.17 ± 0.0551"},
      {"sequence": "ACACCTAG", "binding signal": "0.4448 ± 0.00199"},
      {"sequence": "GCTGTACA", "binding signal": "0.208 ± 0.0271"},
      {"sequence": "ACTCCGCG", "binding signal": "0.22 ± 0.00707"},
      {"sequence": "CAAACTAG", "binding signal": "0.152 ± 0.0273"},
      {"sequence": "ACACTAGC", "binding signal": "0.364 ± 0.0183"},
      {"sequence": "CCCTTGTA", "binding signal": "0.2081 ± 0.00151"},
      {"sequence": "CCGTGTAA", "binding signal": "0.44 ± 0.0102"},
      {"sequence": "CCCGTGTA", "binding signal": "0.453 ± 0.00915"},
      {"sequence": "TGCGAACA", "binding signal": "0.158 ± 0.012"},
      {"sequence": "ACACTGAT", "binding signal": "0.374 ± 0.00694"},
      {"sequence": "GAACCCAC", "binding signal": "0.19 ± 0.0124"},
      {"sequence": "CCGAGACA", "binding signal": "0.274 ± 0.00602"},
      {"sequence": "CTCTACAC", "binding signal": "0.391 ± 0.0122"},
      {"sequence": "GATGACCC", "binding signal": "0.211 ± 0.0466"},
      {"sequence": "CCCTGCAC", "binding signal": "0.178 ± 0.0222"},
      {"sequence": "AGGGTAAG", "binding signal": "0.152 ± 0.023"},
      {"sequence": "AGACACTA", "binding signal": "0.343 ± 0.00686"},
      {"sequence": "CGTGTTGC", "binding signal": "0.333 ± 0.0224"},
      {"sequence": "ACCCGGAT", "binding signal": "0.301 ± 0.0466"},
      {"sequence": "AGCACCGG", "binding signal": "0.206 ± 0.0351"},
      {"sequence": "ACGACCCC", "binding signal": "0.244 ± 0.0306"},
      {"sequence": "ACCAAACA", "binding signal": "0.244 ± 0.0473"},
      {"sequence": "GGTGTTAC", "binding signal": "0.474 ± 0.00578"},
      {"sequence": "GCACCACA", "binding signal": "0.154 ± 0.00776"},
      {"sequence": "CGAGTCGA", "binding signal": "0.151 ± 0.006"},
      {"sequence": "AGGTGTAG", "binding signal": "0.473 ± 0.00747"},
      {"sequence": "ATACCTAC", "binding signal": "0.224 ± 0.0121"},
      {"sequence": "ATACCTAG", "binding signal": "0.196 ± 0.0172"}
    ]}
  ]
}
